Rows were chosen to be rich in hits. Some 1.3% of all compounds tested hit in one or more screens of this group.
mIDH1 inhibitor = blocks human mutant IDH1 R132H enzyme; O75874; IDH1-R132H enzyme, NADPH consumption, diaphorase/resazurin fluorescence; Potency, µM (doses to about 76.6 µM), hits mostly inhibitors; 390,000 tested, 0.093% active; AID 602179; note: nearly all actives have a fitted effect of over 65% in size
Target sequence (O75874 whole entry R132H, stated change not applied): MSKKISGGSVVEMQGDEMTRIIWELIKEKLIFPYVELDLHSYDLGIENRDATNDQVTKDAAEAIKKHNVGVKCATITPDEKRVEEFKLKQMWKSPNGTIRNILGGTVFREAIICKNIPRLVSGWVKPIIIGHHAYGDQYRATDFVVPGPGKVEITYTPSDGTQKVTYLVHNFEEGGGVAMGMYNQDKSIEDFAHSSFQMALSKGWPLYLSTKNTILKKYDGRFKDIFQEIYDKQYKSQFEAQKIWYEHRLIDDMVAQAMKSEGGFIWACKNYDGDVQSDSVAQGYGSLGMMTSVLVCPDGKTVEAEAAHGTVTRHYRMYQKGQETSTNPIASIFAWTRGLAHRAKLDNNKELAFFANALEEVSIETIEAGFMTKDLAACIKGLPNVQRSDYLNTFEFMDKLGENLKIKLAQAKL
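IDH1-R132H (0.5 ug/mL dispensed) in pH 7.5 Tris buffer was preincubated 30 min with compound, then given a substrate mix of 0.016 mM NADPH and 2 mM alpha-KG for 80 min at room temperature; remaining NADPH was read by diaphorase/resazurin fluorescence.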
TrxR1 inh = rat TrxR1 inhibition; 390,000 tested, 1% active; recombinant rTrxR1, NADPH fluorescence consumption, selenite substrate; O89049; Potency, µM (top dose mostly 114 µM), most hits filed as inhibitors; note: nearly all actives have a fitted effect of over 65% in size
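Rat TrxR1 (90 nM in the dispensed reagent) was pre-reduced with 400 uM NADPH for 5 min at room temperature, then incubated with compound for 15 min. After 400 uM selenite was added, NADPH fluorescence (Ex 340/Em 450 nm) was followed for 8 min.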
Anesthetic bind = candidate novel general anesthetic via apoferritin binding; apoferritin/1-aminoanthracene competitive binding, fluorescence; P02791; 350,000 tested, 0.074% active; AID 485281; Potency, µM (titrated, usually from 77.5 µM), most hits filed as inhibitors; note: nearly all actives have a fitted effect of over 20% in size
Target sequence (P02791 2-175 limits assumed): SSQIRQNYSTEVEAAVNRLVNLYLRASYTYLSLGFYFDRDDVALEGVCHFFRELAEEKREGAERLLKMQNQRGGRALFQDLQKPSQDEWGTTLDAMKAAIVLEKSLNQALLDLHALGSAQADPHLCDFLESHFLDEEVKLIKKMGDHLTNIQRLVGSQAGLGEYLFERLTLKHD
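Apoferritin-based anesthetic binding model; compound displacement of fluorescent 1-AMA measured as endpoint fluorescence after 10 minutes at room temperature, scaled to free-ligand and complex controls.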
TrxR1 substrate = substrates of rat thioredoxin reductase 1. O89049. purified TrxR1 substrate turnover, NADPH consumption readout. AID 588456. 390,000 tested, 0.01% active. Potency, µM (doses to about 114 µM); note: nearly all actives have a fitted effect of over 50% in size
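Rat TrxR1, dispensed at 90 nM, was prereduced with 400 uM NADPH (final) for 5 min at ~22 deg C, then incubated with compound 15 min before 400 uM selenite. A first-read NADPH fluorescence drop versus no-compound background flagged substrates.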
GALK inhibitor = galactokinase (human) inhibition; P51570; Purified GALK, Kinase-Glo residual ATP luminescence; Potency, µM (doses to about 57.5 µM), most hits filed as inhibitors; 270,000 tested, 0.007% active; AID 1868
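Luminescence from leftover ATP (Ultra-Glo luciferase/luciferin) served as read-out after a 1 h room-temperature reaction of 5 nM GALK with 35 uM ATP and 100 uM galactose.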
PKM2 act = increases activity of human pyruvate kinase M2 | P14618 | purified PKM2, Kinase-Glo ATP luminescence, activation; response scale: 0% is enzyme alone, no compound | Potency, µM (doses to about 57.5 µM), usual class: activators | 260,000 tested, 0.34% active; note: nearly all actives have a fitted effect of over 55% in size
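hPK-M2, >95% pure; 0.1 mM ADP / 0.5 mM PEP final; imidazole pH7.2 buffer w/ 7 mM MgCl2, 50 mM KCl; 1 h RT; Kinase-Glo lum. Intermediate enzyme activity for dual inhibitor/activator qHTS.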
Of the large screens only hits and unclear results are named; the others gave an inactive call. Calls come from the whole dose curve; as a rule, active = well fitted curve in the direction sought with a large enough effect; inconclusive = small, poorly fitted or top-dose-only effect, or another doubt; inactive = no such curve, though single readings can be large; an effect the other way counts as inactive or inconclusive.

CCCn1c(SCc2nc(-c3ccc(OC)c(OC)c3)no2)nnc1-c1ccccc1	none (no result: GALK inhibitor, PKM2 act)
COCCN(CC(=O)NC1CCCCC1)C(=O)/C=C/C(=O)c1ccc(OC)cc1O	TrxR1 inh 2µM
Brc1ccc(C2Nc3cccc4cccc(c34)N2)s1	TrxR1 inh 5µM
Fc1ccc(-c2nc3nc4ccccc4nc3n2Cc2ccco2)cc1	TrxR1 inh inconclusive
C[C@H]1C[C@@H]2[C@H]3CCC4=CC(=O)C=C[C@@]4(C)[C@@]3(Cl)[C@@H](O)C[C@]2(C)[C@]1(OC(=O)c1ccco1)C(=O)CCl	none (no result: mIDH1 inhibitor, TrxR1 inh, TrxR1 substrate, GALK inhibitor, PKM2 act)
COCCCNS(=O)(=O)c1ccc(N2CCCCS2(=O)=O)cc1	none (no result: GALK inhibitor, PKM2 act)
O=C(CSc1ccc(-c2ccco2)nn1)Nc1ccc(F)cc1F	TrxR1 inh 25µM
O=C(Cc1ccc(S(=O)(=O)N2CCOCC2)s1)Nc1ccccc1N1CCCC1	TrxR1 inh 11µM
CCOc1ccccc1NC(=O)C(=O)NCCc1sc2nc(-c3ccc(OC)cc3)nn2c1C	none (no result: GALK inhibitor, PKM2 act)
Cc1ccc(S(=O)(=O)C(NC(=O)c2ccccc2)=C(Cl)Cl)cc1	none (no result: Anesthetic bind, GALK inhibitor, PKM2 act)
O=C(C1=C(O)C(=O)N(Cc2ccco2)C1c1cccnc1)c1cc2ccccc2o1 (configuration not stated)	TrxR1 inh 13µM, PKM2 act inconclusive
c1ccc(-n2nnc3ccccc32)cc1	none (no result: GALK inhibitor)
CNS(=O)(=O)c1ccc2c(c1)oc(=O)c1cc(S(=O)(=O)NC)ccc12	PKM2 act 1.58µM
COc1ccc(CO/N=C/c2c(C)[nH]c(=O)[nH]c2=O)cc1	PKM2 act 25.1µM
O=[N+]([O-])c1c(Nc2cccc(O)c2)cc(Cl)c2nonc12	TrxR1 inh 0.89µM, Anesthetic bind inconclusive
Cc1cccc(NC(=O)CSc2ccc(-c3ccco3)nn2)c1C	TrxR1 inh 13µM
O=C(CS(=O)c1ccc(C(F)(F)F)cc1[N+](=O)[O-])Oc1ccc(Cl)cc1 (configuration not stated)	TrxR1 inh 50µM, Anesthetic bind inconclusive
COc1ccc2cc3c(N)nn(C(=O)c4ccccc4Cl)c3nc2c1	PKM2 act 20µM
Cc1ccc(C(=O)OC(C)C(=O)NC2CCCCC2)cc1S(=O)(=O)N1CCCCC1 (configuration not stated)	none (no result: Anesthetic bind, GALK inhibitor, PKM2 act)
Cc1ccc(SCc2nc(-c3ccc(C(=O)NCc4ccc(Cl)cc4)cc3)oc2C)cc1	none (no result: GALK inhibitor, PKM2 act)
O=C(NCc1ccccn1)c1c(O)c2cccc3c2n(c1=O)CC3	PKM2 act 8.91µM
CCSc1nc(-c2ccco2)ccc1C#N	TrxR1 inh 7.9µM
C#CC(=O)CC1(CN(Cc2ccccc2)C(=O)OC(C)(C)C)CCCCC1	TrxR1 inh 2µM (no result: Anesthetic bind, GALK inhibitor, PKM2 act)
CCOC(=O)c1ccc(NC(=O)CC2Sc3ncnn3C2=O)cc1 (configuration not stated)	TrxR1 inh 1.78µM
Cc1sc2ccccc2[n+]1CCC[n+]1c(C)sc2ccccc21	none (no result: mIDH1 inhibitor, Anesthetic bind, GALK inhibitor, PKM2 act)
CSc1ccc(CCNC(=O)C2CCCN(S(=O)(=O)N(C)c3ccc(F)cc3)C2)cc1 (configuration not stated)	none (no result: GALK inhibitor, PKM2 act)
CCCOC(=O)c1ccc(NC(=O)C2C3C=CC(O3)C2C(=O)O)cc1 (configuration not stated)	TrxR1 inh 40µM
Cc1ccc(CN(Cc2ccco2)c2cnc(S(C)(=O)=O)nc2C(=O)Nc2ccccc2Br)o1	Anesthetic bind inconclusive (no result: GALK inhibitor, PKM2 act)
O=C(O)CCSc1ccc([N+](=O)[O-])cc1[N+](=O)[O-]	TrxR1 inh 71µM
COC(=O)c1ccccc1N(C)S(=O)(=O)c1cc2c3c(c1)CC(=O)N3CCC2	Anesthetic bind inconclusive (no result: GALK inhibitor, PKM2 act)
O=C(N/N=C/c1ccc([N+](=O)[O-])o1)c1ccc(NS(=O)(=O)c2cccs2)cc1	TrxR1 inh 10µM
CCc1cc(C(=O)c2ccc(OC)cc2)c(NC(=O)CN2CCCCC2)s1	none
CC(CC(=O)Nc1ncc([N+](=O)[O-])s1)c1ccccc1 (configuration not stated)	Anesthetic bind 35.5µM

Screening data deposited in PubChem by National Center for Advancing Translational Sciences (NCATS).
